This note sets out measurements from ChEMBL document CHEMBL4513216, “Probing the Open Global Health Chemical Diversity Library for Multistage-Active Starting Points for Next-Generation Antimalarials” (ACS Infect Dis, 2020).

Hit rate of the full screen: of about 69,000 compounds, about 8,600 (12%) showed an effect of 50% or more. The entries come from a sample that favours strong results as a whole.

The assay deals with Plasmodium berghei. Description: Screen against P. berghei liver stage (PbLuc), transformed with Luciferase, at 10uM. Format: functional, HepG2. To be noted: tested at 10 uM.
Turning to `CN(C)Cc1ccnc(C2CCCN2Cc2cc[nH]n2)n1` (stereo not drawn), the INHIBITION is reported as 29.6%.
The same measure for `CCCC(NC(=O)c1ccccc1Br)c1nnn[nH]1` (stereo not drawn): 43.1%.
As to `CCN(CC)CCn1cc(NC2CCSCC2)cn1`, the INHIBITION was -3.21%.
For the compound `Oc1nc(N2CCCC2)nc2c1CCN(Cc1cccnc1)CC2`, the INHIBITION is 24.8%.
The same measure for `N[C@H]1CN(CCCOc2ccccc2)C[C@@H]1C1CC1`: 53.8%; for `Cc1cccc(C(=O)NCc2ccc(N3CCCCCC3)nc2)n1`: 87.3%; for `O=C(NCc1cccs1)C1CCCN(c2cc(-n3cncn3)ncn2)C1` (stereo not drawn): 13.9%.
Take `Cc1ccc(N2CCC(C(O)c3cccs3)CC2)nn1` (stereo not drawn): the INHIBITION is listed as 56.3%.
The same measure for `Cc1nn(C)cc1CN1CCCC1c1cccc(Nc2nccs2)n1` (stereo not drawn): 23.25%; for `Cc1nc2cc(F)cc(C(=O)N3CCN(CCO)CC3)c2nc1C`: -24%.
The same measure for `Cc1[nH]/c(=N\C(=O)c2csc(NC3CCCC3)n2)sc1C`: 83.8%; for `c1ccc(OCc2noc3c2CN(c2ncccn2)CC3)nc1`: 24.6%; for `CCCC(=O)NC1CCc2c(ccc(=O)n2Cc2csc(C)n2)C1` (stereo not drawn): 17.6%.
The same measure for `Cn1cc(C2CC(=O)NC23CCN(C(=O)Cc2ccccn2)CC3)cn1` (stereo not drawn): -7.29%; for `Cc1cc(N2CCN(c3nc4ccccc4cc3CO)CC2)nc(C)n1`: 48.8%; for `Cc1ccc(C(=O)NCc2ccc(N(C)C)cc2)cn1`: 32%.
Take `CCc1nc(CN2CCN(C(C)c3nc(C4CC4)no3)CC2)no1` (stereo not drawn): the INHIBITION is recorded as -23.9%.
Then `Cc1nc(CN2CCN(c3ccc(SC(C)C)nn3)CC2)cs1`, with -4.13%; and `O=c1ccc2c(n1CC1CCOCC1)CCN(Cc1ccoc1)CC2`, with 5.41%.
Then `N#Cc1ccc(OC2CCN(C(=O)c3ccccc3Cl)CC2)nc1`, with 7.44%; and `Cc1csc(CCNC(=O)N2CCC(C(N)=O)CC2)n1`, with 36.9%; and `CN(C)C[C@H]1C[C@@H]2CN(C(=O)c3ccco3)C[C@@H]2O1`, with 42.3%.
The same measure for `CCc1nc(C)ncc1C(=O)N1CC(C)CN(C)c2ccccc21` (stereo not drawn): 57.8%; for `CNc1nc(C2CCCN(C(=O)C(C)C)C2)nc2c1CN(C)CC2` (stereo not drawn): 12.3%.
In the case of `CC(=O)N1CC2(CCN(C(=O)c3ccoc3)C2)C1`, the INHIBITION was 27.6%.
The same measure for `O=S(=O)(c1ccccc1F)N1CCCC(c2nccs2)C1` (stereo not drawn): 61.7%; for `O=c1ccc2c([nH]1)CCC(NCc1ccncc1)C2` (stereo not drawn): 11.5%; for `O=C(C1CN(CC2CCOCC2)CC12CCOCC2)N1CCOCC1` (stereo not drawn): 23.3%.
Then `NC(=O)c1ccc(N2CCCCC2)c(NC(=O)c2ccc(F)cc2Cl)c1`, with 73.2%; and `Oc1cc(-c2ccccn2)nc(C2CCN(Cc3ccncc3)CC2)n1`, with -44.8%; and `Cc1noc(C)c1C1CCCN1C(=O)CN1C(=O)OC(C)(C)C1=O` (stereo not drawn), with 40.7%.
The same measure for `CS(=O)(=O)NC[C@]12COC[C@H]1CN(C(=O)N1CCCC1)C2`: 21.3%; for `Cc1cccc(CN2CCC3(CC2)NC(=O)C[C@H]3c2cnn(C)c2)n1`: 1.61%.
In the case of `CCc1cc(N(C)Cc2ccncn2)n2nc(C)c(C)c2n1`, the INHIBITION is given as 42.3%.
Then `CN(C)c1ncccc1CNC(=O)N1CCCC1CN1CCCC1` (stereo not drawn), with 57.8%; and `O=C(Cc1ccc2c(c1)CCO2)N1CCCCC1Cn1cccn1` (stereo not drawn), with -35.5%.
Consider `Cc1noc(C)c1CN1CC[C@H]2OCC[C@@]2(C(=O)N2CCCO2)C1`, for which the INHIBITION worked out at 37.5%.
The same measure for `C[C@@H](O)[C@H](NC(=O)c1csc2nc(-c3ccccc3F)cn12)C(N)=O`: 76.9%; for `Cc1cc(C)n(CC2CCCN2C(=O)c2c[nH]c(=O)c(Cl)c2)n1` (stereo not drawn): 21%; for `COC(=O)c1ccoc1CN(C)CC(=O)N(C)C`: 22.8%.
The same measure for `Oc1ccc(Cl)cc1CNCc1cccc(C(F)(F)F)c1`: 27.4%; for `Cc1ccc(CN(Cc2[nH]cnc2C)C2CC(C)(C)NC(C)(C)C2)o1`: 38.2%.
Then `CNc1cc(C)nc(C2COCCN2CCc2ccc(F)cc2)n1` (stereo not drawn), with 19.6%; and `COc1ccc(CC(=O)N2CCCC(n3cc(C)cn3)C2)c(OC)c1` (stereo not drawn), with 7.08%; and `CC(C)COc1ccccc1C(N)CC(C)C` (stereo not drawn), with 30.9%.
Consider `CCc1nc(N)sc1C(=O)N1CCCC(CCc2ccccc2C)C1` (stereo not drawn), for which the INHIBITION is reported as 55.3%.
The same measure for `COc1ccc(CN2CCC3(CC(=O)N(c4cncnc4)C3)C2)cc1` (stereo not drawn): 42.6%; for `Cc1cc(C)cc(CN2CCN(Cc3cc(C#N)n(C)c3)CC2=O)c1`: 11.8%.
Turning to `Cc1cc(C)n(CC2CCN(CC(O)Cn3cccn3)CC2)n1` (stereo not drawn), the INHIBITION worked out at -12.2%.
Then `CCc1cnc(CN(C)C2CCN(CC3CCOCC3)C2)o1` (stereo not drawn), with 5.85%; and `C[C@]1(O)CN(CCC(N)=O)CC[C@@H]1Oc1cccc(F)c1`, with 53%.
Take `O=S(=O)(C1CC1)N1CCC2(CN(c3ncccn3)C2)C1`: the INHIBITION is given as 54.8%.
For `CC(CO)NC(=O)Nc1ccc(S(C)(=O)=O)nc1` (stereo not drawn), the INHIBITION turned out to be -38.695%.
The same measure for `O=C(c1cc2c([nH]c1=O)CCC2)N1CCCC1c1ccc(F)cc1` (stereo not drawn): 20.6%; for `COc1cc(C(=O)N(C2CC2)C2CC(=O)NC2=O)ccc1C` (stereo not drawn): 31%.
The same measure for `Cc1cnn(CCNCc2ccc(OCC(N)=O)cc2)c1`: -41.1%.
In the case of `O=C(c1ccnc(N2CCOC(C(F)(F)F)C2)c1)N1CCCC1` (stereo not drawn), the INHIBITION was 7.77%.
The same measure for `COc1cc(CNC(C)c2ccc(F)c(F)c2)cc2c1OCCO2` (stereo not drawn): 66.7%; for `COc1ccnc(NC2CCN(CC(=O)N3CCCC3)CC2)n1`: 11.6%; for `Cn1c2c(ccc1=O)CC(NS(C)(=O)=O)CC2` (stereo not drawn): 45.5%.
The same measure for `O=C(O)COc1ccccc1CN1CCCC1c1cnccn1` (stereo not drawn): 47.2%.
The same measure for `Cc1cccc(-c2nccnc2C2CCCN(C)C2)c1` (stereo not drawn): 16.105%; for `CN1CCC(NC(=O)c2cc(C3CCCCC3)nc3ccccc23)CC1`: 10.5%; for `Cn1c(=O)oc2cc(S(=O)(=O)N3CCCCC3)c(Cl)cc21`: 30%.
Turning to `COCCNC(=O)Cn1c(-c2ccc(Cl)cc2)nc(C)c(CCO)c1=O`, the INHIBITION turned out to be 2.29%.
Then `CN(CCc1ccccn1)c1cnn(C)c(=O)c1Br`, with -18.9%; and `c1cnc(N2CCCC(NCc3cccc4c3OCCO4)C2)nc1` (stereo not drawn), with 22.9%; and `CCC1=N[C@@]2(CC[C@@H]3CN(CC4CC4)C[C@@H]32)C(=O)N1CC1CC1`, with 30.3%.
`CSCC(CCO)NC(=O)c1cccc(C)c1Cl` (stereo not drawn): the INHIBITION was 54.1%.
Then `Cc1cnn(CCCNCc2csc(COc3ccccc3)n2)c1`, with 30.2%; and `c1nc(N2CCCC2Cn2cncn2)c2sccc2n1` (stereo not drawn), with 10.65%; and `Cc1ccc(Nc2nccc(C3CCN(C(=O)CN)C3)n2)nc1` (stereo not drawn), with 58.1%.
The same measure for `CC(=O)CSc1sc2c(O)cc(=O)[nH]c2c1C(N)=O`: 26%; for `COC1[C@@H]2CC[C@H]1CN(c1nc(C)nc3ccsc13)C2` (stereo partly drawn): 43%; for `CC(C)Nc1nc2c(c(N(C)C)n1)CCN(C(=O)c1cc[nH]n1)CC2`: 50.7%.
Then `CCSCc1ccnc(NC(=O)C2CCCO2)c1` (stereo not drawn), with -4.26%; and `O=C(COC1CCCC1)NCCc1noc(-c2ccccn2)n1`, with -13.1%.
Consider `O=C(CN1CCCC1Cn1cncn1)Nc1cccnc1` (stereo not drawn), for which the INHIBITION amounted to -9.86%.
On to `CCOc1ncccc1NC(=O)C1CCS(=O)(=O)C1` (stereo not drawn), for which the INHIBITION amounted to 11.9%.
Turning to `COc1cc(OC)c(C2CC(=O)Oc3cc(C)[nH]c(=O)c32)cc1OC` (stereo not drawn), the INHIBITION came to 4.07%.
The same measure for `CNC(=O)[C@H]1C[C@@H]2CN(Cc3csc(C)n3)C[C@@H]2N1S(C)(=O)=O`: 28.5%; for `Cn1nc(COCC2CC2)c2c1CCN(Cc1ccco1)C2`: -12.2%.
Then `O=C1C(Nc2ncccn2)CCN1c1ccccc1OC(F)F` (stereo not drawn), with -10.7%; and `COc1ccccc1C1(CNCc2ccc(C#N)cc2)CCOCC1`, with 29.6%; and `CC(C)n1cc(CN2CCCN(C(=O)c3cc(Cl)c[nH]3)CC2)cn1`, with 54.9%.
The same measure for `Cc1ccc(C(=O)N2C[C@H]3CC[C@@H](C2)N(Cc2ccccc2)C3)cn1`: -13%; for `O=c1[nH]nc(-c2cccs2)c2sc(N3CCOCC3)nc12`: -29.5%; for `OCC1(O)CCN(Cc2noc(-c3ccccc3)n2)CC1`: 20.3%.
For the compound `CCSCCOC(=O)CCCc1ccc2c(c1)CC(=O)N2`, the INHIBITION was 54.9%.
The same measure for `O=C(c1cncnc1)N1CCCC(c2nccs2)C1` (stereo not drawn): 13.54%; for `COCC1CN(Cc2cc(C)on2)Cc2cn(CC3CCCC3)nc21` (stereo not drawn): 15.3%; for `Cc1noc([C@H]2C[C@@H]3CCN(C(=O)c4cccn4C)C[C@H]3O2)n1`: 25.8%.
The same measure for `O=c1[nH][nH]c2cn(-c3ccc(F)cc3)c(=O)n12`: 26.6%.
On to `CN1CCN(C(=O)c2nnc3ccc(Cl)cc3n2)CC1`, for which the INHIBITION was 1.04%.
The same measure for `NC(CNS(=O)(=O)Cc1cccc2cccnc12)c1ccccc1` (stereo not drawn): 29%; for `O=C1NCCN1C1CCN(Cc2nc(-c3ccsc3)no2)CC1`: 85.4%.
Then `COc1c(CNC2CCSc3ccc(F)cc32)c(C)nn1C` (stereo not drawn), with 75.2%.
With `Cn1cnc2c1CCN(Cc1csc(C3CCCCC3)n1)C2`, the INHIBITION is on record as 33.3%.
The same measure for `O=S(=O)(NCC1COc2ccccc2C1)N1CCCCCC1` (stereo not drawn): -9.3%; for `Cc1nn(CCO)c(C)c1CN1CCN(C2CCCCC2)C(=O)C1`: 16.9%.
On to `COCC1CN(C(=O)COc2ccc(C)cc2)Cc2cn(C)nc21` (stereo not drawn), for which the INHIBITION is on record as 5.96%.
The same measure for `CC=C(C)C(=O)NS(=O)(=O)c1ccc(C(F)(F)F)cn1`: 13.8%; for `Cn1nc(-c2ccc(F)cc2)cc1C(=O)NCCn1ccnc1`: -0.232%.
The same measure for `O=C(NCC1(O)CCC1)c1c(O)cc(F)cc1F`: 59.5%; for `CN(C)CC1(O)CCCN(C(=O)Cn2nc3ccccc3n2)CC1` (stereo not drawn): -21.8%; for `O=C(CCN1CCCCO1)N1CCC(CO)(CCc2ccccc2)CC1`: -29%.
In the case of `CC(=O)N1Cc2ccccc2C[C@H]1C(=O)Nc1ccccn1`, the INHIBITION turned out to be 28.7%.
On to `c1ccc(-c2nnc(CN3CCCC3Cn3cncn3)o2)cc1` (stereo not drawn), for which the INHIBITION is listed as -41.6%.
With `Cc1ccc(S(=O)(=O)c2ncccc2CN2CCN(C)CC2)cc1`, the INHIBITION was determined as 68.4%.
Then `Cc1ccc(CC(=O)N2CCCC(c3ccn[nH]3)C2)cn1` (stereo not drawn), with 22.965%; and `CC(=O)Nc1ccc(C(=O)NCCCn2cccc2)cc1`, with 18.7%; and `COC(=O)C(C)(C)NC(=O)C1CC(=O)N(C2CCCC2)C1` (stereo not drawn), with 20.1%.
The same measure for `C[C@@H]1CN(C(=O)CCCN2CCOCC2)CC[C@@]1(O)C1CCC1`: 64.9%.
